# Reference: PubChem BioAssay
# Where “and” joins values, the source holds several entries; their conditions need not be identical. Equal values may be shown once. Where a structure was tested more than once in an assay, its records may differ in their call. Calls of active or inactive are those of the source. Unless noted, the rule behind the calls is not given here.
# Experiments:
# [1] = tested on: Wnt5a (protein binding on small-molecule microarray); experiment: Wnt5a binders on small-molecule microarray, primary screen, biophysical, 635/667 nm fluorescence (AID 1142); settings: 635 nm fluorescence, higher = more signal;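 note: fluorescence read at 667 nm with signal to noise per printed feature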
# [2] = cell viability in Huh7 cells, primary screen, cytotoxicity control for HCV replication inhibitor project, CellTiter-Glo luminescence, basal, 48 h (AID 1143); settings: Huh7 HCV replicon, higher = more signal, called active from +8 up or from −8 down;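 note: Huh7 hepatoma cells carrying a hepatitis C replication reporter with no stimulus; test concentration not given here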
# [3] = P. aeruginosa biofilm formation inhibitors, primary screen, PAO1 strain, BacTiter-Glo luminescence, LB-PBS (AID 1144); settings: 12 h, higher = more signal
# [4] = CREB reporter modulators without forskolin, primary screen, cell-based, PC12, CRE-LacZ reporter, unstimulated (AID 1145); settings: no forskolin, luminescence, 4.5 h, higher = more signal, called active from +8 up or from −8 down
# [5] = CREB reporter modulators under forskolin, primary screen, cell-based, PC12, CRE-LacZ reporter, forskolin-stimulated (AID 1146); settings: luminescence, 4.5 h, higher = more signal, called active from +8 up or from −8 down;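 note: PC12 cells with 6xCRE LacZ reporter stimulated by forskolin 10 µM; beta-galactosidase reporter signal reflecting CREB driven transcription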
# [6] = target: Streptavidin (Streptomyces avidinii) (UniProt P22629); experiment: streptavidin binders on small-molecule microarray, primary screen, artefact control for SMM compound annotation, biophysical, 635/667 nm fluorescence (AID 1147); settings: streptavidin binding, higher = more signal;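 note: signal reflects streptavidin binding to arrayed compounds as a control protein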
# [7] = small-molecule binders of probe aInhba, primary screen, biochemical, small-molecule microarray, 635/667 nm fluorescence (AID 1148); settings: higher = more signal;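 note: score merges 667nm spot fluorescence with signal-to-noise for antibody binding to printed compounds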
# Torsin-1A (Homo sapiens) [8] = target: Torsin-1A (Homo sapiens) (UniProt O14656); experiment: torsin A binders from cell lysate, primary screen, small-molecule microarray, wild-type, 635/667 nm (AID 1149); settings: COS7 hTOR1A-WT lysate, 635 nm fluorescence, higher = more signal
# Torsin-1A (Homo sapiens) [9] = target: Torsin-1A (Homo sapiens) (UniProt O14656); experiment: small-molecule binders of mutant TOR1A in lysate, primary screen, cell lysate, small-molecule microarray, COS7 lysate, 635/667 nm fluorescence (AID 1150); settings: COS7 hTOR1A mutant lysate, 635 nm fluorescence, higher = more signal;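 note: score pools 667 nm emission and signal to noise measuring lysate protein binding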
# [10] = tested on: Sonic hedgehog protein (Shh); experiment: small-molecule binders of Shh protein, primary screen, biochemical, small-molecule microarray, 635/667 nm fluorescence (AID 1151); settings: small-molecule microarray binding, 635 nm fluorescence; higher = more signal;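 note: Shh protein binding to compounds spotted on small-molecule microarray slides; score combines spot fluorescence intensity with signal-to-noise across triplicate slides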
# Sequence of Streptavidin (Streptomyces avidinii) (P22629 whole entry, looked up): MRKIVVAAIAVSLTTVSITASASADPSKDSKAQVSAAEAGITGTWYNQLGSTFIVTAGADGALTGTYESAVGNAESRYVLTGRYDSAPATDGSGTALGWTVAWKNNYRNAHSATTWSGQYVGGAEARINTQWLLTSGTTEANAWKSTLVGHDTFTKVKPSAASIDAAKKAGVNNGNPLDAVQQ
# Sequence of Torsin-1A (Homo sapiens) (O14656 whole entry, looked up): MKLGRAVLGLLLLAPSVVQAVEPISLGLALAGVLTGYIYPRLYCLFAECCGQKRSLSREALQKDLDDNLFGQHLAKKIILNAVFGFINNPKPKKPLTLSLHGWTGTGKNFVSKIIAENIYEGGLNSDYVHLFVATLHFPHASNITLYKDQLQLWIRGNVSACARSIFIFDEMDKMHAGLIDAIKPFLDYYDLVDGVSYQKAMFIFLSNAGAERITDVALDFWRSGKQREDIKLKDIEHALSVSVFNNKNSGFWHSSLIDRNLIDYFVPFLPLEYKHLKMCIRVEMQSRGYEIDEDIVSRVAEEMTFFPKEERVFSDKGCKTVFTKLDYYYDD
SMILES,composite z-score [1],z-score [2],z-score [3],z-score [4],z-score [5],composite z-score [6],composite z-score [7],composite z-score (Torsin-1A (Homo sapiens) [8]),composite z-score (Torsin-1A (Homo sapiens) [9]),composite z-score [10]
COc1ccc(COC(=O)NN=C2C[C@@H](O)[C@@H](O)[C@@H]3[C@@H]4C(=O)N(C(C)(C)C)C(=O)[C@@H]4CC[C@H]23)cc1,-0.0647,-1.47 (inactive),0.439 (inactive),0.876 (inactive),0.479 (inactive),-0.199,-0.151,0.656,-0.178,0.352
CCCCN1CC=CC23O[C@@H]4C=CCCOC(=O)C4[C@H]2C(=O)N(C(C)CO)[C@@H]3C1=O (stereo not given in full),-0.296 and 0.339,0.161 (inactive) and -0.214 (inactive),0.781 (inactive) and 1.82 (inactive),-0.216 (inactive) and -0.204 (inactive),0.405 (inactive) and -0.764 (inactive),-1.23 and -0.178,-0.143 and 0.201,0.234 and -0.131,0.234 and 0.148,0.173 and 0.798
COC(=O)C1=C(C)N(Cc2ccccc2)C2=C3C(=O)N(c4ccccc4)C(=O)[C@@H]3[C@@](O)(C(=O)OC)C(=O)N2[C@@H]1c1ccccc1,0.297 and 0.678,-0.146 (inactive) and -1.82 (inactive),0.9 (inactive),2.72 (inactive) and -0.615 (inactive),-0.718 (inactive) and -0.78 (inactive),0.117 and 0.12,-0.024 and -0.0313,0.801 and 0.365,0.516 and 0.533,0.574 and 0.726
CCOC(=O)C[C@H]1[C@H](OC(=O)c2ccccc2-c2ccccc2)[C@@H](NC(=O)c2ccccc2)c2cc(OCCCO)ccc2N1C(=O)c1ccc2ccccc2n1,0.103 and 0.147,-0.616 (inactive) and 0.662 (inactive),0.559 (inactive) and 0.171 (inactive),9.27 (active) and -0.23 (inactive),0.158 (inactive) and -0.583 (inactive),-0.0119 and 1.12,0.216 and 0.0047,0.144 and 0.158,0.0956 and 0.344,0.502 and 1.8
Cc1ccc(S(=O)(=O)OC[C@@H]2CN3[C@@H](CC[C@@H](C)[C@@H]3c3ccc(Br)cc3)C(=O)O2)cc1,0.225 and 0.0286,0.0308 (inactive) and -0.565 (inactive),0.152 (inactive) and -0.0678 (inactive),0.471 (inactive) and 1.22 (inactive),0.599 (inactive) and -0.853 (inactive),0.197 and 0.0059,-0.0736 and 0.0173,0.478 and 0.543,0.244 and 0.594,0.566 and 0.616
C=C[C@H](C)[C@@H](O)c1ccc(OCCO)cc1,-0.827 and -0.751,-1.64 (inactive) and 0.216 (inactive),0.0711 (inactive) and -0.987 (inactive),-0.883 (inactive) and 0.861 (inactive),-0.783 (inactive) and -0.722 (inactive),0.129 and -0.772,-0.37 and -0.208,-1.96 and -1.8,-2.09 and -1.25,0.134 and 0.524
C=CC[C@@H](O)c1ccc(O)c2ccccc12,0.173 and 0.435,0.794 (inactive) and -0.721 (inactive),-0.498 (inactive) and -1.33 (inactive),3.25 (inactive) and 2.1 (inactive),2.5 (inactive) and 5.93 (inactive),0.49 and 0.679,-0.0553 and -0.141,0.261 and 0.0205,0.426 and 0.369,1.96 and 1.82
CCCC[C@@H]1CN2[C@H](c3ccc(Br)cc3)[C@@H](C)CC[C@H]2C(=O)O1,-0.134 and -0.107,-0.394 (inactive) and -0.261 (inactive),-0.379 (inactive) and -0.292 (inactive),-0.343 (inactive) and 0.285 (inactive),0.903 (inactive) and 0.466 (inactive),-0.13 and 0.159,-0.261 and -0.0531,0.0781 and 0.436,0.516 and -0.16,0.11 and 0.152
C[N+](C)(C)CCCCCCNC(=O)[C@@H]1C[C@@H]2C(=O)N[C@@H](CCCC[N+](C)(C)C)C(=O)N2[C@@H]1c1ccc(O)cc1,0.107 and -0.0086,0.0047 (inactive) and 0.0071 (inactive),-0.424 (inactive) and -0.439 (inactive),-0.532 (inactive) and -1.08 (inactive),-1.2 (inactive) and 0.128 (inactive),-0.392 and -0.129,-0.128 and -0.0375,0.854 and -0.609,0.0983 and -0.498,1.61 and 2.12
C=CC[C@@H](O)c1ccc(OCCO)cc1,-0.0578 and -0.579,-0.924 (inactive) and -0.105 (inactive),0.517 (inactive) and -0.242 (inactive),-0.431 (inactive) and 0.772 (inactive),-0.613 (inactive) and -0.949 (inactive),-1.47 and -0.878,-0.259 and -0.153,0.588 and -3.38,0.479 and -2.42,0.0925 and -0.262
CC(=O)OC[C@H]1O[C@H](C#CC(C)(C)C)C=C[C@@H]1OC(C)=O,-0.0516,0.13 (inactive),0.992 (inactive),-0.162 (inactive),1.35 (inactive),1.58,-0.0331,0.835,-0.392,0.953
C[C@@H]1CC[C@@H](C(=O)O)N[C@H]1c1ccc(-c2ccco2)cc1,0.266,0.0233 (inactive),-0.778 (inactive),-0.339 (inactive),-0.885 (inactive),0.192,-0.0791,1,0.406,0.611
C[C@@H]1CC[C@H]2C(=O)O[C@H](CN=[N+]=[N-])CN2[C@H]1c1ccc(Br)cc1,-0.0328 and -0.216,-2.85 (inactive) and -0.512 (inactive),-0.203 (inactive) and -0.277 (inactive),-0.162 (inactive) and 3.89 (inactive),-0.177 (inactive) and -0.414 (inactive),-0.167 and 0.0058,0.0232 and -0.154,0.225 and 0.372,0.455 and 0.101,0.286 and -0.196
O=C1C[C@]2(c3ccc([N+](=O)[O-])cc3)C(=O)N(Cc3ccccc3)c3cc(CO)ccc3[C@H]2N1C1CCCCC1,0.0771 and 0.551,0.282 (inactive) and -5.67 (inactive),-0.19 (inactive) and -0.334 (inactive),-0.348 (inactive) and -0.152 (inactive),1.03 (inactive) and -0.885 (inactive),-0.286 and -0.157,-0.249 and 0.163,0.251 and 0.0218,0.22 and -0.0773,0.837 and 1.22
CCN1C(=O)[C@H]2[C@H]3[C@H](O)[C@H](O)CC(=NOC[C@@H](O)COCc4ccco4)[C@@H]3CC[C@H]2C1=O,0.0867 and 0.192,0.343 (inactive) and 0.422 (inactive),-1.34 (inactive) and -0.00909 (inactive),-0.746 (inactive) and 1.6 (inactive),0.463 (inactive) and 0.503 (inactive),-0.503 and -0.321,-0.324 and -0.15,3.48 and 0.374,3.12 and 0.272,2.1 and 1.78
CCCC[C@@H]1CN2[C@@H](CC[C@@H](C)[C@@H]2c2ccc(Br)cc2)C(=O)O1,-0.0248 and 0.0673,-0.216 (inactive) and -0.116 (inactive),0.283 (inactive) and 1.16 (inactive),-0.704 (inactive) and 1.1 (inactive),0.693 (inactive) and 0.189 (inactive),0.119 and 0.117,-0.101 and 0.0074,0.434 and -0.0758,0.458 and 0.139,0.611 and 0.993
CCOC(=O)NN=C1C[C@@H](O)[C@@H](O)[C@@H]2[C@@H]3C(=O)N(Cc4ccccc4)C(=O)[C@@H]3CC[C@@H]12,-0.0099,0.162 (inactive),-0.0519 (inactive),0.52 (inactive),0.0513 (inactive),-0.199,-0.178,0.832,0.304,0.773
C=CC[C@H](O)c1ccc(OCCO)cc1,-0.0223 and -0.614,-1.36 (inactive) and -0.878 (inactive),-0.809 (inactive) and -0.0923 (inactive),-0.925 (inactive) and 0.18 (inactive),-0.506 (inactive) and -0.0908 (inactive),-0.893 and -1.41,-0.0371 and -0.497,-0.646 and -1.69,-0.0897 and -1.66,-0.125 and 0.891
Cc1ccc(S(=O)(=O)N[C@H]2COC(=O)[C@@H](C)COC(=O)[C@H](C)NC(=O)CC=C[C@H]2C)cc1,0.105,0.365 (inactive),-0.16 (inactive),-0.204 (inactive),-0.253 (inactive),-0.192,-0.128,-0.233,-0.11,0.837
C=CCN(C(=O)C1N(CCCCCCO)C(=O)C2C(C(=O)O)C3C=CC21O3)C(C)(C)C (stereo not given),-1.54 and -1.09,0.317 (inactive) and 0.148 (inactive),1.99 (inactive) and 1.42 (inactive),0.992 (inactive) and -0.216 (inactive),0.129 (inactive) and 0.453 (inactive),-1.47 and -1.01,-0.251 and -0.278,-3.52 and -3.83,-3.07 and -2.82,-1.68 and -1.49
CCOC(=O)[C@@H]1CC2O[C@]23C[C@@H]1C(=O)N1CCC[C@@H]1[C@H]3O[Si](C)(C)C(C)(C)C (stereo not given in full),0.187 and -0.0017,-1.17 (inactive) and 0.553 (inactive),-0.377 (inactive) and 0.487 (inactive),-1.23 (inactive) and -0.414 (inactive),-0.217 (inactive) and 1.42 (inactive),-0.468 and -0.0735,-0.105 and 0.651,-0.36 and -0.384,-0.855 and -0.032,0.361 and 1.05
Cc1ccc(S(=O)(=O)N[C@H]2COC(=O)[C@@H](Cc3ccccc3)NC(=O)[C@@H](C)COC(=O)CC=C[C@@H]2C)cc1,0.089 and 0.0949,0.0143 (inactive) and -1.15 (inactive),-0.166 (inactive) and -1.8 (inactive),-0.746 (inactive) and 0.834 (inactive),-0.899 (inactive) and -0.0204 (inactive),-0.236 and -0.154,-0.234 and -0.158,0.143 and 0.354,0.254 and 0.289,1.07 and 1.29
COC(=O)C1=C2N(Cc3ccccc3)C(C)=C(C(=O)OC)[C@@H](c3ccccc3)N2C(=O)[C@](O)(C(=O)OC)C1,-0.0382 and -0.0845,-0.124 (inactive) and 0.0688 (inactive),0.917 (inactive) and -0.22 (inactive),2.08 (inactive) and 1.8 (inactive),-1.03 (inactive) and -0.435 (inactive),-0.302 and -0.327,-0.0736 and -0.0895,1.04 and 2.21,0.42 and 3.89,0.71 and 0.673
